Common to all, as to test: NCI-60 one-dose screen, 48 h (100 = growth as untreated, 0 = no growth, -100 = all killed)
What all share (conditions): 10 µM unless noted

For test [1], the system named is T-47D breast.
The subject of test [2] is BT-549 breast.
Test [3] deals with MDA-MB-435 melanoma.
Test [4] concerns SW-620 colon.
In test [5] the test system is MCF7 breast.
The test system of test [6] is HCT-116 colon.
Test [7] relates to HCC-2998 colon.
Test [8] relates to KM12 colon.

Compounds without any hit were thinned out: in the full panel of roughly 83,000, 20% have a hit.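 The test compound was applied at a single concentration to cells in 96-well plates for 48 hours, and percent growth was recorded.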 Unmarked numbers belong to inactive results. The source made the active and inactive calls. Rule for the calls: active = growth percent below 10; inactive = the rest.

Take `COc1cc(NN=C(c2ccc(O)cc2)c2ccc(O)cc2)c([N+](=O)[O-])cc1[N+](=O)[O-]`: the growth in test [1] is -10.1% (active); in test [2], 111%; in test [3], 95.6%; in test [4], 98.9%; in test [5] it was 1.9% (active); in test [6], 1.31% (active). For the same compound, the growth in test [7] is 2.63% (active); in test [8], 73.2%.

`O=c1c2c3c(sc2n2cnnc2n1Cc1ccccc1)CCCC3`: the growth is 38.4% in test [1]; 95.7% in test [2]; 113% in test [3]; 113% in test [4]; 96.6% in test [5]; 122% in test [6]. The growth in test [7] is 105%; in test [8], 113%.

As to `NC(=O)CC1C=CCC1` (configuration not stated), the growth in test [1] is 106%; in test [2] it was 90.1%; in test [3] it was 102%; in test [4], 97.3%; in test [5], 92.1%; in test [6], 105%. The growth in test [7] is 101%; in test [8], 102%.

On to `Nc1nnc(CSc2nnc3n(Cc4ccccc4)c(=O)c4c5c(sc4n23)CCCC5)s1`, for which the growth was 74% in test [1]; 117% in test [2]; 106% in test [3]; 110% in test [4]; -30.9% (active) in test [5]; 89.5% in test [6]. For the same compound, the growth was 105% in test [7] and 121% in test [8].

As for `CCOC(=O)c1nn(C2CCCCO2)c2ccc(NS(=O)(=O)c3ccc(C)cc3)cc12` (configuration not stated), the growth was 80% in test [1]; 91.8% in test [2]; 100% in test [3]; 98.1% in test [4]; 93.1% in test [5]; 87.8% in test [6]. Besides, the growth is 107% in test [7] and 104% in test [8].

With `Fc1cc2[nH]ncc2c2c3c(c(-c4cn[nH]c4C(F)(F)F)nc12)C1CCC3C1` (configuration not stated), the growth in test [1] was 3.94% (active); in test [2], -60.7% (active); in test [3] it was 22.8%; in test [4], 2.37% (active); in test [5] it was 2.59% (active); in test [6], 1.87% (active). Besides, the growth in test [7] is 14.7%; in test [8] it was 7.9% (active).

`COc1ccc(-c2cc(-c3ccc(Cl)cc3)nc(NCCCCNc3ccnc4cc(Cl)ccc34)n2)cc1`: the growth is 78.1% in test [1]; 85.5% in test [2]; 93.8% in test [3]; -61.8% (active) in test [4]; -69.3% (active) in test [5]; 23.4% in test [6]. Moreover, the growth was 26.1% in test [7] and 76.2% in test [8].

Consider `ClC1=C(Cl)C(Cl)=C(Cl)C1=Cc1ccccc1`, for which the growth in test [1] is -26.4% (active); in test [2], -82.1% (active); in test [3] it was -54% (active); in test [4], -56.2% (active); in test [5], -29.3% (active); in test [6], -99% (active). The growth in test [7] is -82.8% (active); in test [8] it was -84.7% (active).

`Cc1cc(-c2ccc(N=Nc3c(S(=O)(=O)O)cc4cc(S(=O)(=O)O)cc(N)c4c3O)c(C)c2)ccc1N=Nc1cc(S(=O)(=O)O)c2ccccc2c1O`: the growth in test [1] is 99.6%; in test [2], 107%; in test [3] it was 104%; in test [4] it was 109%; in test [5], 92.2%; in test [6] it was 96.4%. In addition, the growth in test [7] is 104%; in test [8] it was 102%.

With `C#C[C@]1(O)CC[C@H]2[C@@H]3CC=C4c5nc(N)sc5CC[C@]4(C)[C@H]3CC[C@@]21C`, the growth was 58.2% in test [1]; 0.196% (active) in test [2]; 15.5% in test [3]; 74.6% in test [4]; 75.2% in test [5]; 33.8% in test [6]. For the same compound, the growth in test [7] is 80.8%; in test [8], 44.7%.

`CN(C)c1cc(NN=C(c2ccc(O)cc2)c2ccc(O)cc2)c([N+](=O)[O-])cc1[N+](=O)[O-]`: the growth in test [1] is 19.1%; in test [2], 115%; in test [3], 84.9%; in test [4] it was 108%; in test [5], 27.2%; in test [6] it was 33.2%. The results for the growth in test [7] and in test [8] were 59.1% and 92%, respectively.

In the case of `CCCCOC(=O)c1cccc([N+](=O)[O-])c1`, the growth in test [1] was 110%; in test [2], 104%; in test [3] it was 103%; in test [4] it was 103%; in test [5], 115%; in test [6], 113%. Further, the growth was 98.5% in test [7] and 108% in test [8].

Regarding `Clc1ccc(N2CCN(CCCN3CCN(c4cccc(Cl)c4)CC3)CC2)cc1`, the growth in test [1] is 40.2%; in test [2], 29.4%; in test [3], 62.4%; in test [4] it was 66.5%; in test [5] it was 44.6%; in test [6], 36.6%. For the same compound, the growth in test [7] was 66.8%; in test [8] it was 59.5%.

Consider `CO[C@H]1CC[C@@]2(C)C(=CC[C@H]3[C@@H]4C[C@H](O)C[C@@]4(C)CC[C@@H]32)C1`, for which the growth is 54% in test [1]; 79.5% in test [2]; -16.9% (active) in test [3]; 28.8% in test [4]; 25.7% in test [5]; 29.2% in test [6]. Moreover, the growth in test [7] is 68.4%; in test [8] it was 35.7%.

As to `Cc1nc(Cl)cc(N(c2cc(Cl)nc(C)n2)c2ncc(C(=O)Nc3c(C)cccc3Cl)s2)n1`, the growth is 23.5% in test [1]; 93.3% in test [2]; 71.8% in test [3]; 96.6% in test [4]; 53.3% in test [5]; 19.1% in test [6]. In addition, the growth in test [7] is 80.7%; in test [8] it was 79.7%.

In the case of `CC(=O)n1cc(C=O)c2ccccc21`, the growth was 98.8% in test [1]; 96.5% in test [2]; 109% in test [3]; 102% in test [4]; 94.8% in test [5]; 109% in test [6]. Moreover, the figures for the growth in test [7] and in test [8] were 100% and 94%, respectively.

On to `CC1(C)C(=O)/C(=C\c2cccnc2)C[C@]2(C)[C@H]3CC[C@@H]4[C@H]5[C@H](C(=O)/C=C/c6cccnc6)CC[C@]5(C(=O)O)CC[C@@]4(C)[C@]3(C)CC[C@@H]12`, for which the growth in test [1] was -10% [100 µM] (active); in test [2], -32.2% [100 µM] (active); in test [3], -78.2% [100 µM] (active); in test [4] it was -21.8% [100 µM] (active); in test [5], -41.9% [100 µM] (active); in test [6], -56.7% [100 µM] (active). The growth in test [7] was -76.4% [100 µM] (active); in test [8], -82.1% [100 µM] (active).

As to `CC(C)(C)c1cc(C(=O)N2CCC(C(=O)NCCN)CC2)cc(C(C)(C)C)c1`, the growth in test [1] was 78.8%; in test [2], 95.4%; in test [3] it was 98%; in test [4], 103%; in test [5] it was 92%; in test [6], 99.4%. For the same compound, the growth in test [7] is 106%; in test [8], 105%.

Take `COc1ccc(-c2c(C)nn3c(NCCN4CCOCC4)cc(C)nc23)cc1OC`: the growth in test [1] was 88.2%; in test [2], 93.3%; in test [3] it was 101%; in test [4], 99.4%; in test [5], 95.3%; in test [6], 90%. The growth in test [7] is 104%; in test [8], 107%.

Consider `C=C(C)[C@@H]1CC[C@]2(C(N)=O)CC[C@]3(C)[C@H](CC[C@@H]4[C@@]5(C)CC[C@H](O)C(C)(C)[C@@H]5CC[C@]43C)[C@@H]12`, for which the growth in test [1] was -24.8% [100 µM] (active); in test [2], -21.6% [100 µM] (active); in test [3], -4.44% [100 µM] (active); in test [4] it was -4.49% [100 µM] (active); in test [5] it was -12.5% [100 µM] (active); in test [6] it was -24.8% [100 µM] (active). Further, the growth in test [7] is -39% [100 µM] (active); in test [8], -63.5% [100 µM] (active).

`O=C1COCCN1c1ccc(Nc2nc(Cl)nc(N3CCOCC3)n2)cc1`: the growth is 88.5% in test [1]; 97.1% in test [2]; 99.5% in test [3]; 105% in test [4]; 85.5% in test [5]; 101% in test [6]. The growth is 89.1% in test [7] and 93.8% in test [8].

On to `O=C1CC(c2ccccc2)Cc2nc3ccc(Br)cc3cc21` (configuration not stated), for which the growth is 67.2% in test [1]; 6.48% (active) in test [2]; -39.8% (active) in test [3]; 25.1% in test [4]; 61.2% in test [5]; 5.56% (active) in test [6]. Moreover, the growth in test [7] was 27%; in test [8] it was 8.94% (active).

`CCn1cc(-c2cc(-c3ccc(Cl)cc3)nc(N)n2)c(-c2ccc(Br)cc2)n1`: the growth in test [1] was 48.1%; in test [2], 91.3%; in test [3], 92.8%; in test [4], 99.7%; in test [5], 72.2%; in test [6] it was 66.3%. The results for the growth in test [7] and in test [8] were 92.9% and 77.7%, respectively.

Regarding `COC(=O)c1cc2c(=O)[nH]cc3c2c(n1)CCC3`, the growth in test [1] was 91.9%; in test [2] it was 108%; in test [3] it was 119%; in test [4] it was 103%; in test [5] it was 94.1%; in test [6] it was 106%. The growth in test [7] was 88.4%; in test [8], 106%.

`COC(=O)[C@]1(C)CC[C@]2(C)CC[C@]3(C)C(=CC(=O)[C@@H]4[C@@]5(C)CCC(=O)NC(C)(C)[C@@H]5CC[C@]43C)[C@@H]2C1`: the growth in test [1] is -10.7% [100 µM] (active); in test [2], -78.6% [100 µM] (active); in test [3], -48.8% [100 µM] (active); in test [4], -54.8% [100 µM] (active); in test [5], -49.7% [100 µM] (active); in test [6], -72.5% [100 µM] (active). Further, the figures for the growth in test [7] and in test [8] were -89.2% [100 µM] (active) and -80.1% [100 µM] (active), respectively.

Regarding `O=C(N/N=C/c1ccc([N+](=O)[O-])cc1)c1ccc(Br)o1`, the growth was 131% in test [1]; 109% in test [2]; 108% in test [3]; 104% in test [4]; 71.2% in test [5]; 99.4% in test [6]. In addition, the growth in test [7] is 107%; in test [8], 126%.

For `CC1(C)S[C@@H]2[C@H](NC(=O)[C@H](C(=O)O)c3cccs3)C(=O)N2[C@H]1C(=O)O`, the growth in test [1] is 102%; in test [2], 96.2%; in test [3], 106%; in test [4], 113%; in test [5], 110%; in test [6] it was 108%. For the same compound, the growth in test [7] was 103%; in test [8], 106%.

As to `CCCc1cc2cc(-n3nc(C)c4c3CC(C)(C)CC4=O)cc(NC3CCSCC3)c2c(=O)[nH]1`, the growth in test [1] was 54.7%; in test [2], 61.5%; in test [3] it was 26.5%; in test [4] it was 32.4%; in test [5], 36.5%; in test [6], 19.8%. For the same compound, the growth in test [7] was 46.9%; in test [8], 41.7%.

For the compound `CC(C)=CCC[C@](C)(O)[C@H]1CC[C@]2(C)[C@@H]1CC[C@@H]1[C@@]3(C)CC[C@H](OC(=O)CCC(=O)O)C(C)(C)[C@@H]3CC[C@]12C`, the growth in test [1] is 25.7% [100 µM]; in test [2] it was 25.5% [100 µM]; in test [3], 6.66% [100 µM] (active); in test [4] it was 12.1% [100 µM]; in test [5] it was 15.8% [100 µM]; in test [6] it was 9.66% [100 µM] (active). For the same compound, the results for the growth in test [7] and in test [8] were 20.5% [100 µM] and -19% [100 µM] (active), respectively.
